Test results taken from ChEMBL document CHEMBL1201862, “PubChem BioAssay data set” (2004).
Among all 400,000 compounds or so, about 2,100 (0.53%) were called active. Another 14% or so got no clear call; they are omitted. The rule behind the calls is not given here. For the sample, actives were picked, then their nearest neighbours and some compounds at random.

Each compound was assayed against Ataxin-2 (Homo sapiens) (UniProt Q99700) (assay: qHTS for Inhibitors of ATXN expression.).
Assay type: functional

Chain of Ataxin-2 (Homo sapiens) (Q99700 whole entry): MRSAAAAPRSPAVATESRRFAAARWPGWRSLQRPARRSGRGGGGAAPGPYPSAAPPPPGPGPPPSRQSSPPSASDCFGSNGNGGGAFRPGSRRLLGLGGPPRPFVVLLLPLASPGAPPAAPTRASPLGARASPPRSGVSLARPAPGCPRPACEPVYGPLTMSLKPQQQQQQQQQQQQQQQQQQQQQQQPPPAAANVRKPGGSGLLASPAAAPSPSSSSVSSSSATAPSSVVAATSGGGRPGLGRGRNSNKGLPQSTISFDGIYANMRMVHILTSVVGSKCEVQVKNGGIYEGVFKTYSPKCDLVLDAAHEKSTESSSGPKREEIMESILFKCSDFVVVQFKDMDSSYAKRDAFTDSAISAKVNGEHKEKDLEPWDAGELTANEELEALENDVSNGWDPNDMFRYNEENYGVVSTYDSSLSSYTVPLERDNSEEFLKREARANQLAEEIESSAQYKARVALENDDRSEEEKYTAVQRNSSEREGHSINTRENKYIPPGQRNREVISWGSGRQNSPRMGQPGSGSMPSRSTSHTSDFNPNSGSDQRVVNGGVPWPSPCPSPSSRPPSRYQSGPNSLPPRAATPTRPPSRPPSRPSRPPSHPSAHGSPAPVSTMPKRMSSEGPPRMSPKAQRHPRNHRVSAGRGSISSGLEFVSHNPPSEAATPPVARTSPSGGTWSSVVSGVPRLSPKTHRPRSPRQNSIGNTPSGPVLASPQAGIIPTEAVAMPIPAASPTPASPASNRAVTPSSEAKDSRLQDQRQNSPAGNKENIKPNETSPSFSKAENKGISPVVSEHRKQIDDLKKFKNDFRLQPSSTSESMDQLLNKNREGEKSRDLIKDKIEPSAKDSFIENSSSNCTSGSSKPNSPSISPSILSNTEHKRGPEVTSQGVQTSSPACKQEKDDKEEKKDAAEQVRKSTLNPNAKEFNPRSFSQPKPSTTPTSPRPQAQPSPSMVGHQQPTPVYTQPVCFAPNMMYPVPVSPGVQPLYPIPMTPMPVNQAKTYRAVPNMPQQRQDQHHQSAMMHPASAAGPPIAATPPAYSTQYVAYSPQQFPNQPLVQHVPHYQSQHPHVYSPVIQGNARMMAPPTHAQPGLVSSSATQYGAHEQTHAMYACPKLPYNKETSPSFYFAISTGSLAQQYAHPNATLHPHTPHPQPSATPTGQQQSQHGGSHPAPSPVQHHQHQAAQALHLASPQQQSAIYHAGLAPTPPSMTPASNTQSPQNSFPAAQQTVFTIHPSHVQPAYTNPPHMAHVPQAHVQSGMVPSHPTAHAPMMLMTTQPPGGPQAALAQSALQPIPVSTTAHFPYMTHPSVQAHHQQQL

Row | SMILES | Potency
1 | COc1c(C)cc(S(=O)(=O)NCc2ccco2)c(C)c1C | inactive
2 | OCc1ccccc1-c1ccc2nccn2c1 | inactive
3 | COc1ccccc1NC(=O)c1sc2nc(C)c(C(=O)Nc3ccc(C)cc3C)c(-c3cccs3)c2c1N | inactive
4 | Cc1ccccc1CS(=O)(=O)c1ncc(Cl)c(C(=O)Nc2ccc(F)cc2)n1 | 10 µM (active)
5 | O=c1c(Br)c(Br)cnn1-c1ccccc1 | 4.23 µM (active)
6 | Cc1ccc2sc(-c3ccc(NC(=O)/C=C\C(=O)O)cc3)nc2c1 | inactive
7 | CCCCN(C)CC(O)Cn1cc(/C=C/C(=O)c2ccc(Br)cc2)c2ccccc21 (stereo not given) | inactive
8 | CCN(CC)c1ccc(-c2nc3cnccn3c2NC2CCCC2)cc1 | inactive
9 | Cc1ccc2[nH]c3c(c2c1)CCCC3NCCO (stereo not given) | inactive
10 | C(=Cc1c[nH]c2ccccc12)c1ccc2ccccc2n1 | inactive
11 | Nc1cccc2c1C(=O)N(C(=O)c1cccc(S(=O)(=O)N3CCCCCC3)c1)C2=O | inactive
12 | N#CC1=C(N)Oc2cc(O)ccc2C1c1ccc(Br)s1 (stereo not given) | inactive
13 | O=C1OCCN1C(=O)[C@H]1[C@H](c2ccc(Cl)cc2)C(c2cccc(Cl)c2)=NN1c1ccccc1 | inactive
14 | Cc1ccc(-n2ncc3c(NCCCN(C)C)ncnc32)cc1Cl | 39.8 µM (active)
15 | CN(C)c1nc(-c2cccs2)cc(C(F)(F)F)c1C#N | inactive
16 | CC1(S(=O)(=O)O)CC(=O)c2ccccc2C1=O (stereo not given) | inactive
17 | Cc1ccc2nc3c(cc(C(=O)NC4CCCC4)c(=N)n3C3CCCCC3)c(=O)n2c1 | inactive
18 | COc1ccc(C(=O)c2oc3ccccc3c2NC(=O)c2ccc(F)cc2)cc1 | inactive
19 | Cc1ccc(-c2cc(C(=O)OCC(=O)N(C)C3CCS(=O)(=O)C3)c3ccccc3n2)o1 (stereo not given) | inactive
20 | COc1cc(OC)c2c(OC)cccc2n1 | inactive
21 | O=C(CCl)Nc1cccc2ncccc12 | 31.6 µM (active)
22 | Cn1c(N)c(C(=O)N/N=C/c2ccccc2)sc1=S | inactive
23 | O=C(NC1CCCCC1)Sc1ccc(Cl)cc1 | 35.5 µM (active)
24 | Cc1cccc(C2=NN(c3ccc(Br)cc3)[C@@H](C(=O)N3CCOC3=O)[C@@H]2c2ccccc2)c1 | inactive
25 | CCn1c(=N)c(C(=O)NC2CCCCC2)cc2c(=O)n3cccc(C)c3nc21 | inactive
26 | Cc1cc(Br)ccc1SCC(=O)OCC(O)=C(C#N)c1nc2ccccc2[nH]1 | 39.8 µM (active)
27 | C=CCC[C@@H](Cc1ccc(F)cc1)C(=O)OC[C@@H](C)NC(=O)[C@H](CC=C)CC(=O)N(CCO)Cc1ccccc1 | 39.8 µM (active)

Row | SMILES | Potency
28 | CC(C)Cn1nc(NC(=O)c2cccs2)c2cc3ccccc3nc21 | inactive
29 | CCOc1ccc(/C=C/c2nc(C#N)c(NCCCOC)o2)cc1 | inactive
30 | Cc1cc(Br)ccc1NC(=O)CNC(=O)c1cnn(C)c1 | inactive
31 | COc1ccc(-c2cc(=O)oc3cc(OC(=O)C4CCCCC4)ccc23)cc1 | inactive
32 | CCCc1cnc(Nc2nc(C(N)Cc3ccc(C(F)(F)F)cc3)cs2)nc1 (stereo not given) | 22.4 µM (active)
33 | CC(=O)/N=c1\c(C#N)cc2c(=O)n3ccccc3nc2n1CCCOC(C)C | inactive
34 | CCN1CCN(c2nc(Nc3cc(OC)ccc3OC)nc(Nc3cc(OC)ccc3OC)n2)CC1 | inactive
35 | Cc1cccc(C(=O)NCC(=O)N2CC=C(c3ccccc3)CC2)c1 | inactive
36 | CCCN1C(=O)c2cccc3c(N4CCCCC4)ccc(c23)C1=O | inactive
37 | Cc1ccc2[nH]c(/C(C#N)=C\c3ccc([N+](=O)[O-])o3)nc2c1 | 8.91 µM (active)
38 | COc1ccc2nc3ccccc3[n+]([O-])c2c1 | inactive
39 | O=C(NCCOC(=O)c1ccccc1)c1ccccc1 | inactive
40 | O=C(CSc1nnnn1C1CC1)N1CCN(c2ccc(O)cc2)CC1 | inactive
41 | CCc1noc(C)c1C(=O)NNC(=O)COc1ccc(Br)cc1 | inactive
42 | COc1ccc(C2CC(c3ccc(F)cc3)n3nc(NC(=O)c4ccco4)nc3N2)cc1 (stereo not given) | inactive
43 | C=CC[C@@H](CC(=O)N[C@H](CO)Cc1ccccc1)C(=O)N[C@H](COC(=O)[C@@H](CC=C)Cc1ccc(F)cc1)Cc1c[nH]c2ccccc12 | 25.1 µM (active)
44 | CC(=O)NCc1ccc(C(=O)CCl)s1 | 16.8 µM (active)
45 | Cc1c(NC(=O)C(C)OC(=O)c2cccc(S(=O)(=O)N3CCOCC3)c2)c(=O)n(-c2ccccc2)n1C (stereo not given) | inactive
46 | Fc1ccc(Br)cc1C1C=C(c2cccnc2)Nc2ncnn21 (stereo not given) | inactive
47 | O=C(NC1CCS(=O)(=O)C1)c1cc2c(=O)n3ccccc3nc2n1Cc1ccccc1 (stereo not given) | inactive
48 | CCOC(=O)c1cc2c(=O)n3ccccc3nc2n(Cc2ccco2)/c1=N/C(=O)c1cccc(OC)c1 | inactive
49 | COc1cc(OC)nc(Nc2nc(C(N)Cc3ccc(Cl)cc3)cs2)n1 (stereo not given) | 35.5 µM (active)
50 | CC1C2=C(O)CC(C)(C)CC2=NC2=C1C(=O)CC(C)(C)C2 (stereo not given) | inactive
51 | O=c1oc2cc(O)ccc2cc1-c1nc2c(s1)CCc1ccccc1-2 | inactive
52 | CCOc1ccc(CCNC(=O)Cn2ncn3nc(-c4ccc(OC)cc4)cc3c2=O)cc1OCC | inactive
53 | Cc1nn(C)cc1N1C(=O)c2cccc3c(N)ccc(c23)C1=O | inactive
54 | CCc1cc(=O)oc2cc(OC(=O)CN3C(=O)NC4(CCCC4)C3=O)ccc12 | inactive

Row | SMILES | Potency
55 | O=C(Cc1cc(=O)oc2cc(O)ccc12)NC(Cc1ccc(Cl)cc1)C(=O)O (stereo not given) | inactive
56 | Cc1cccc2cc3c(NC(=O)C(C)(C)C)nn(CC(C)C)c3nc12 | inactive
57 | COc1ccc(NC(=O)Cn2nc(C(=O)O)c3ccccc3c2=O)cc1Cl | inactive
58 | O=C(N/N=C/c1ccsc1)C1CC1 | inactive
59 | CC(C)=CCc1cc([C@@H]2COc3c(ccc4c3C=CC(C)(C)O4)C2)c(O)cc1O | 35.5 µM (active)
60 | Cc1ccc(N2C(=O)/C(=C/Nn3cnnc3)c3ccccc3C2=O)cc1 | inactive
61 | CC(C)(O)C#Cc1ncc(C(F)(F)F)cc1Cl | inactive
62 | Cc1cc(C)c2c(N)c3cccc(C)c3nc2n1 | inactive
63 | Cc1nc(N/N=C/c2cccc([N+](=O)[O-])c2)cc(N2CCCCC2)n1 | inactive
64 | COc1ccccc1Cc1c(C2CCCCC2)nc2ccc(C)cn12 | 20 µM (active)
65 | Cc1ccc(NC(=O)CSc2c3c(nc4ccccc24)CCCC3)cc1F | 35.5 µM (active)
66 | O=C1/C(=C\c2cc([N+](=O)[O-])ccc2O)SC(=S)N1Cc1ccc(Cl)cc1 | 35.5 µM (active)
67 | CN(Cc1ccc(Cl)s1)C(=O)CCl | 23.8 µM (active)
68 | O=C(NCCCn1ccnc1)c1ccc(-c2ccccc2)cc1 | inactive
69 | CC(C(=O)Nc1nc(-c2ccc(F)c(F)c2)cs1)N1C(=O)C2CC=CCC2C1=O (stereo not given) | inactive
70 | C[C@@H](C[C@@H](O)[C@H](O)C(C)(C)O)[C@@H]1CC[C@]2(C)C3=CC[C@H]4C(C)(C)C(=O)CC[C@]4(C)[C@H]3CC[C@@]12C | 39.8 µM (active)
71 | CNc1ccc(Br)cc(C(=O)/C=C/c2cccc(OC)c2)c1=O | 28.2 µM (active)
72 | COc1ccc(C2CC(c3cccc(F)c3)=NN2c2ccc(S(N)(=O)=O)cc2)cc1 (stereo not given) | inactive
73 | O=C(N/N=C/c1ccc(O)cc1)Nc1cccc2nsnc12 | inactive
74 | O=C(CCl)N1CCN(S(=O)(=O)c2ccc3ccccc3c2)CC1 | 39.8 µM (active)
75 | Cc1[nH]n(-c2ccccc2)c(=O)c1N=Nc1c(O)cc(S(=O)(=O)N(C)C)c2ccccc12 | 4.47 µM (active)
76 | COc1ccccc1CCNC(=O)C(=O)NCC1OCCN1S(=O)(=O)c1ccc([N+](=O)[O-])cc1 (stereo not given) | inactive
77 | CN(C)CCNC(=O)c1cccc(-c2cnc3c(NC=O)cc(-c4ccc(F)cc4)cn23)c1 | 35.5 µM (active)
78 | COC(=O)c1cccc(C(=O)NCc2nc(-c3cccc(NC(=O)c4ccoc4C)c3)oc2C)c1 | 31.6 µM (active)
79 | CCOC(=O)C1=C(COC(=O)COc2cccc(C)c2C)NC(=O)NC1C (stereo not given) | inactive
80 | CCN(CC)C(=O)CSc1nc(-c2ccccc2)ccc1C#N | inactive
81 | Cc1c(Cc2ccccc2)sc(/N=C/c2c(O)ccc3ccccc23)c1C(N)=O | inactive

Row | SMILES | Potency
82 | CCOC(=O)c1sc(NC(=O)CSc2nc3c(cc2C#N)CCCCCC3)c(C#N)c1C | inactive
83 | CCCNC(=O)c1ccc2c(O)c(O)c(-c3ccsc3)nc2c1 | inactive
84 | Cc1cccc(C2=NN(c3ccccc3)[C@H](CO)[C@H]2c2ccc(Cl)cc2)c1 | inactive
85 | CC(C)(C)[C@H](N)C(=O)N[C@H]1CCC2C3CC=C4C[C@@H](O)CC[C@]4(C)C3CC[C@@]21C (stereo not given in full) | 37.7 µM (active)
86 | C/C(=N\Nc1nc2ccccc2[nH]1)c1cc2ccccc2o1 | inactive
87 | COc1ccc(-c2nnc(SCc3cc(=O)c4cc(C)cc(C)c4[nH]3)n2C)cc1 | 17.8 µM (active)
88 | COc1cccc(NC(=O)CSc2c3c(nc4ccccc24)CCCC3)c1 | 35.5 µM (active)
89 | Cc1c(O)ccc2c(CN3CCOCC3)cc(=O)oc12 | inactive
90 | CCOc1ccccc1N(C)C(=O)c1cc2c(=O)n(CC)c3ccccc3c2s1 | 39.8 µM (active)
91 | CCCCOCCCNC(=O)C[C@@H]1C[C@@]2(C(=O)OC)CCCCC=C2N(Cc2ccc(Cl)cc2Cl)C1=O | 39.8 µM (active)
92 | COc1ccc(C2CC(c3cccs3)=NN2c2ccc(C=O)cc2)cc1 (stereo not given) | inactive
93 | CCn1nc(NC(=O)c2cccs2)c2cc3ccccc3nc21 | inactive
94 | COc1ccc(-n2cccc2/C=C/[N+](=O)[O-])cc1 | 31.6 µM (active)
95 | COCCn1c(-c2cccs2)nc2nc3ccccc3nc21 | inactive
96 | CCOC(=O)N1CCC2(CC1)C(C#N)=C(N)Oc1c2sc2nc(C)cc(C)c12 | 25.1 µM (active)
97 | Cc1ccc(-c2nc(C[S+]([O-])CC(=O)NCCN3CCCCCC3)c(C)o2)cc1 (stereo not given) | inactive
98 | Cc1ccc(OCCCCN2CCCCC2)cc1 | inactive
99 | COc1ccc(C2CC(c3ccccc3F)=NN2c2ccc(S(N)(=O)=O)cc2)cc1 (stereo not given) | inactive
100 | CC(=O)OCCn1c2nc(=O)[nH]c(=O)c-2nc2cc(C)c(C)cc21 | inactive
101 | C[C@@H]1CCCCO[C@@H](CN(C)CC2CCCCC2)[C@@H](C)CN([C@H](C)CO)C(=O)c2cc(NS(=O)(=O)c3ccc(Cl)cc3)ccc2O1 | 31.6 µM (active)
102 | CCc1nnc(NC(=O)c2sc3nc4c(cc3c2N)CCCCC4)s1 | inactive
103 | O=C1[C@@H](c2ccccc2)[C@@H](c2ccccc2)N1c1cccnc1 | 25.1 µM (active)
104 | COc1cc(/C=C2\C=CC(=O)O2)cc(OC)c1 | inactive
105 | Cc1ccc(CS(=O)(=O)c2ncc(Cl)c(C(=O)Nc3nc4ccc(C)cc4s3)n2)cc1 | 22.4 µM (active)
